# In ChEMBL document CHEMBL3988442, “University of Dundee, Small-Polar-MMV Screening Library” (2021):
# Screen size: about 48,000 compounds; about 13,000 (27%) showed an effect of 50% or more. The list shows a part of the results.
# System: Wolbachia pipientis
# Test: Anti-Wolbachia Cell-Based Screen
# Assay type: functional
# Parameters: scale not given: in the data most compounds retested in dose-response had high values
# Conditions: 5 µM
row,Compound,Percent Effect [%]
1,CCN(CC)C(=O)c1ccc(CNc2cncc(-n3cccn3)n2)cc1,118.2
2,Cc1nn(C)c(C)c1CCC(=O)N(C)Cc1ccc2nsnc2c1,27.84
3,CCNc1ncc(C(=O)Nc2nnc(N3CCCCC3)[nH]2)s1,22.13
4,COCCCN1CC2(CCCN(c3ncc4nc[nH]c4n3)C2)CCC1=O (centres undefined),-4.995
5,CNC[C@H]1CC[C@H](c2cc(CN(C)S(=O)(=O)N(C)C)n(C)n2)CC1.Cl,79.31
6,CCOC(=O)C1(Cc2ccc(Cl)cc2)CCN(Cc2ncc[nH]2)CC1,-10.72
7,CN(Cc1ccccc1O)C(=O)Nc1cc(F)cc(N2CCCC2)c1,-6.524
8,CN(C)c1ncccc1NC(=O)COC1CCCC1,0.222
9,CC1=N[C@@]2(CC[C@@H]3CN(S(=O)(=O)CC(C)C)C[C@@H]32)C(=O)N1CC1CC1,5.74
10,CN(CC(=O)NC(C)(C#N)C1CC1)Cc1nnc(C2CC2)n1C (centres undefined),-18.04
11,O=C(O)C(F)(F)F.O=C(O)C(F)(F)F.c1cncc(CN2Cc3nccn3CC(Cn3cccn3)C2)c1 (centres undefined),90.07
12,Cc1nc(CN(C)C2CCN(Cc3ccc4c(c3)OCCO4)C2)no1 (centres undefined),-0.871
13,CC(C)N(C)C(=O)C1CSCN1S(=O)(=O)c1ccccc1F (centres undefined),0.8894
14,CC1(C)CC(N2Cc3nc(N4CCOCC4)ncc3C2=O)CC(C)(C)N1,10.47
15,O=C1NCCN1C1CCCN(Cc2nnc(-c3ccc(F)cc3)o2)C1 (centres undefined),8.098
16,N#Cc1ccc(NCc2cccc(OCC3CCCO3)c2)nc1 (centres undefined),63.12
17,c1cc(NCc2ccsc2)cc(-c2nnc[nH]2)c1,-4.767
18,COCCN(CCOC)C(=O)c1cc(F)cc2[nH]cnc12,18.56
19,CC(C)c1cc(N2CCC(NS(C)(=O)=O)CC2)n2nccc2n1,-0.6269
20,CCNC(=O)NCc1nn(CCN2CCCC2)c(=O)c2ccccc12,106.7
21,c1cncc(-c2noc(CNC3CCCN(c4cccnn4)C3)n2)c1 (centres undefined),-17.88
22,CC(=O)N1Cc2ccccc2OC2(CCN(C(=O)C3CCOC3)CC2)C1 (centres undefined),188.7
23,COCCNC(=O)NCc1cc(-c2ccncc2)n(C2CCCC2)n1,117.5
24,COC(=O)Cn1c(=O)nc2n1C(=O)N(c1ccc(Cl)cc1)C2,5.835
25,Cc1nc(N2CCCC2)nc2c1CCN(C(=O)CC1CC1)CC2,43.96

row,Compound,Percent Effect [%]
1,CC1CN(CC(=O)Nc2cccnc2)CCN1c1nccs1 (centres undefined),0.898
2,CC(C)(C)C(=O)N1C[C@H](c2ccsc2)[C@H]2CN(C3CCCCC3)CC[C@H]21.Cl,142.3
3,CC(C)(C)c1coc([C@@H]2COCCN2Cc2c[nH]c3ccccc23)n1,-5.354
4,CCN1CC2(CCN(C(=O)C(C)Oc3ccc(F)cc3Cl)CC2)CC1=O (centres undefined),-0.3825
5,O=C(NCc1cc(F)ccc1F)Nc1ccn(CC(F)F)n1,-16.02
6,CCc1cc(CNC(=O)C2CCC(=O)N(Cc3ccccc3F)C2)on1 (centres undefined),-10.8
7,CCc1nc(CCNS(=O)(=O)c2cccc(C(=O)N(C)CC)c2)cs1,4.281
8,CCc1ccc2nc(NCC(O)CO)cc(C)c2c1 (centres undefined),-9.237
9,CCCn1ncc(CN2C[C@@H]3CCCN3C[C@@H]2CCSC)c1C,-13.92
10,COc1ccc(Oc2cncc(C3CCCN3C(C)=O)n2)cc1 (centres undefined),-16.34
11,COc1ccc(CNC(=O)CCN2CCOC(C(F)(F)F)C2)cc1 (centres undefined),-3.399
12,CC(=O)c1cccc(NC(=O)CN2CCCCC2C2OCCO2)c1 (centres undefined),12.92
13,Cc1nc(C)n(CC2CCCN(Cc3noc(C)n3)C2)n1 (centres undefined),96.94
14,Cc1ccc(CNC(C)c2nnc3n2CCCC3)o1 (centres undefined),-12.78
15,COc1ccccc1[C@@H]1CN(CC(=O)N2CCCCC2)C[C@H]1C(=O)O,-14.69
16,O=C(CCc1c(F)cccc1F)N1CCCCC1Cn1cccn1 (centres undefined),126.8
17,Cc1cc(C)c(CNC(=O)N2CCCC2c2ccc(F)cc2)c(=O)[nH]1 (centres undefined),86.68
18,Cc1ccccc1[C@@H]1CN(CCCS(=O)(=O)N(C)C)C[C@H]1C(=O)O,-19.2
19,Cc1ccc(CN2CCCC(c3cncc(C)n3)C2)cn1 (centres undefined),118.4
20,NC(=O)CN1CCC(C(=O)NCc2ccc3nonc3c2)CC1,-14.82
21,Nc1cc2c(nn1)CCN(C(=O)c1cccc3c1OCCO3)C2,2.04
22,CCn1ccnc1SCCn1cnc2ccsc2c1=O,-20.68
23,CCNc1ncc(C(=O)NC(c2ccccc2)c2ccco2)cn1 (centres undefined),-3.465
24,O=S(=O)(c1ccccc1)N1C[C@@H]2COC[C@]2(COCC2CC2)C1,4.427
25,COc1ccccc1CN1C(=O)O[C@@H]2CN(CC3CC3)C[C@@H]21,6.078

row,Compound,Percent Effect [%]
1,CN(C)C(=O)c1n[nH]c2c1CN(Cc1ccccn1)CC2.O=C(O)C(F)(F)F,-21.72
2,O=C(c1cncs1)N1CCC(c2cnccn2)CC1,100.4
3,Cc1c(CCC(=O)N2CCCC2c2ccnc(N(C)C)c2)cnn1C (centres undefined),100.7
4,Cc1noc([C@@]23CCO[C@@H]2CCN(C(=O)c2ccsc2)C3)n1,10.18
5,Cc1nnc(NCc2cccnc2N(C)C)c(C#N)c1C,-6.334
6,COc1ccc(C(=O)N2Cc3cc(C)ccc3OCC2CN(C)C)cc1.Cl (centres undefined),72.78
7,O=C(NCc1ccccc1F)N1CCCCC1C1OCCO1 (centres undefined),112.3
8,Cn1cccc1C(=O)N1CC[C@H]2[C@H]1CCN2CC1CCOCC1.O=C(O)C(F)(F)F,-12.52
9,Cc1cc(NC(=O)CNC(C)(C)c2ccc3c(c2)OCO3)on1,4.007
10,Cc1ccccc1C1CCN(CCNC(=O)CS(C)(=O)=O)C1 (centres undefined),-1.802
11,CN(C)C(=O)CN1CCc2ncnc(NC3CCC3)c2CC1.O=C(O)C(F)(F)F,114.3
12,O=C1CN(c2ccc(CNC(=O)NCc3ccoc3)cc2)CCN1,94.29
13,Cc1cnn(CC2CCCN2C(=O)CCc2c(C)nc(C)[nH]c2=O)c1 (centres undefined),112.3
14,CN(CCc1cnn(C)c1)C(=O)C(c1ccccc1F)N(C)C (centres undefined),-8.573
15,O=c1cc(N2CCCCC2)cnn1C[C@H](O)CO,78.69
16,Cn1ccc(C(=O)NCc2ccccc2Cn2ccnc2)cc1=O,-5.249
17,Cc1ccc(C(=O)N2CC3(CCCCC3)c3cc(C(=O)O)ccc32)cn1.O=C(O)C(F)(F)F,-4.08
18,CC(=O)N1CC[C@H]2OCC[C@@H](C(=O)Nc3cccnc3C)[C@@H]2C1,106.3
19,CSCCC(C)NC(=O)N1CCSC(C)(C)C1 (centres undefined),17.63
20,Cc1nc(CN2CCN(C(=O)COCc3ccccc3)CC2)no1,3.654
21,Cn1cc(CN2CC[C@@H]3[C@@H](CO[C@H]3CNC(=O)c3ccco3)C2)cn1.O=C(O)C(F)(F)F.O=C(O)C(F)(F)F,86.49
22,Cc1nc(C(=O)N2CCN(C(C)c3ccccc3F)CC2)cs1 (centres undefined),-7.061
23,CC(C)OCCN1CCc2cncnc2C1,-3.318
24,COc1ccc2nc(O)c(CN(C)Cc3ncc[nH]3)cc2c1,-3.339
25,CC(NC(=O)CN(C)S(C)(=O)=O)c1ccc(F)cc1 (centres undefined),-21.23

row,Compound,Percent Effect [%]
1,Cc1ccc2c(c1)CCCN2C(=O)c1cncc(Br)c1,3.118
2,CCc1ncc(C(=O)N2CCCC(c3nccn3CCOC)C2)cn1 (centres undefined),-9.089
3,CC(C)c1nnc(CNc2nc(-c3cccnc3)nc3c2CCC3)n1C,6.162
4,CCOc1cccnc1C(=O)N1CCC(c2ccccc2OC)C1 (centres undefined),-1.787
5,O=C(c1ccc2nncn2c1)N1CCCC1c1noc(C2CC2)n1 (centres undefined),-1.94
6,Cc1noc(C)c1CNC(=O)C1(NS(C)(=O)=O)CCCCC1,-47.58
7,CCCNC(=O)CCNC(=O)N1CCc2c(F)ccc(F)c2C1,-1.074
8,O=C(Nc1ccc(CCN2CCC(O)CC2)cc1)C1CCOCC1,8.941
9,CCc1noc(C(C)N2CCN(Cc3nnc(C4CC4)o3)CC2)n1 (centres undefined),4.733
10,CC(=O)NCCc1ncnn1-c1ccc(F)c(Cl)c1,-4.574
11,CC1CN(C)CCN1C(=O)c1ccn(-c2ccccc2Cl)n1 (centres undefined),97.32
12,Cc1ncsc1CN1C[C@@H]2CN(S(C)(=O)=O)CCO[C@@H]2C1,-34.03
13,COCCN1CCN(CCS(=O)(=O)C(F)(F)F)CC1C (centres undefined),6.413
14,CN1CCN(C2CCN(Cc3ccc(Cl)s3)CC2)C1=O,-8.107
15,O=C(O)C(F)(F)F.O=C1COC2(CCN(Cc3ccco3)CC2)CN1CCn1cccn1,4.018
16,CCC(C)NS(=O)(=O)Cc1cccc(NC(=O)C(C)C)c1 (centres undefined),-6.422
17,Nc1nc(CCC(=O)N2C[C@@H](CN3CCCC3)C[C@H](CO)C2)n[nH]1,-12.43
18,Cc1nn(C)c(Cl)c1CNCc1cccnc1N1CCCCC1.Cl,128.1
19,O=S(=O)(C1CC1)N1CCC2(CC1)COC(COc1ccccn1)C2 (centres undefined),3.051
20,CC(NCc1ccc(OCC(N)=O)cc1)c1ccc2c(c1)CCCC2 (centres undefined),-9.081
21,Cn1cccc1C(=O)NC1CCN(c2ccc(OC(F)(F)F)cc2)CC1,-13.65
22,CN(Cc1nnc(C2CC2)n1C)C1CCN(Cc2nccn2C)C1 (centres undefined),117.3
23,Cc1cnn(C2CCCN(C(=O)c3cccc(Cn4ccnc4)c3)C2)c1 (centres undefined),6.448
24,O=C(NCCNc1ccccn1)NC1CCOC2(CCCCC2)C1 (centres undefined),-19.85
